Screening results as filed in PubChem.
An excerpt weighted towards active compounds, which were near 3.4% of everything screened.
FBW7 activator: human FBW7 E3 ligase activation, primary screen. AlphaScreen FBW7–phospho-cyclin E peptide binding, activator screen. Q969H0. normalized activity (activation), % at 26.1 µM. 650,000 compounds, 0.13% hits. AID 1259310; in the data active = normalized activity above about 1.9%;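 also: purified mutant Fbw7 with reduced substrate affinity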
Target sequence (Q969H0 whole entry, looked up): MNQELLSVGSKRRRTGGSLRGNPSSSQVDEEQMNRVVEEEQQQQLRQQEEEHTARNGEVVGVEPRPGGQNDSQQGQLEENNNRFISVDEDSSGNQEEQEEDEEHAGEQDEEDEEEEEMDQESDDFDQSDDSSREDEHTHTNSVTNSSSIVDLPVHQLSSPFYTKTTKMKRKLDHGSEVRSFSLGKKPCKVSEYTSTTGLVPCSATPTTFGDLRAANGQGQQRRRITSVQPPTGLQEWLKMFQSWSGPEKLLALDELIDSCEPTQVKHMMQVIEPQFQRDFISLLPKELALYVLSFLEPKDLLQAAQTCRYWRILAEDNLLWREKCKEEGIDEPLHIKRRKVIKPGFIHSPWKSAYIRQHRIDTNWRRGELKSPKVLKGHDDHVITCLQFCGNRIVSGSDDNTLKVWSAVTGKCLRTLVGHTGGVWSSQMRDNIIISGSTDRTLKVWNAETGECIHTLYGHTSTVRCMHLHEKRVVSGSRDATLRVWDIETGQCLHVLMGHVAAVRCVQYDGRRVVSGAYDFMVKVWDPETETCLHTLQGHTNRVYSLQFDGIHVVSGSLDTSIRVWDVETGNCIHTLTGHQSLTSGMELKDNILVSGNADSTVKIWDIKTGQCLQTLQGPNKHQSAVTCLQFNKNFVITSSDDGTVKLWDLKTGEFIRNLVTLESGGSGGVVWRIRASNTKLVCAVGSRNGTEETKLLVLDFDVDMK
GPR151 ag: activates the human receptor GPR151. 650,000 compounds, 1% hits. Q8TDV0. activation, % at 11.2 µM. PathHunter beta-arrestin GPR151 cells, luminescence; in the data active = activation above about 4.9%
TEAD-YAP block: TEAD-YAP interaction inhibition. HEK-TIYL cells, TEAD-Gal4/YAP UAS-luciferase luminescence. inhibition, % at 9.12 µM. 640,000 compounds, 1.4% hits. AID 1259422; in the data active = inhibition above about 32%
MITF inh: inhibitors of human MITF | O75030 | inhibition, % at 2.6 µM | AlphaScreen MITF homodimerization, bead proximity signal | AID 1259374 | 650,000 compounds, 0.91% hits; in the data active = inhibition above about 50%
GPR151 confirm: confirmation of human GPR151 activators; shares compounds with GPR151 ag; GPR151 PathHunter beta-arrestin cells, luminescence, 90 min; % of EA-reagent control over plate median; activation, % at 11.2 µM; 6,700 tested, under 10 active;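 active = mean percent activation across replicates above the confirmation screen cutoff of 4.91%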
GPR119 counter: counter-screen for GPR151 activators: effect on human GPR119; shares compounds with GPR151 ag; GPR119 PathHunter beta-arrestin cells, luminescence, 90 min; 0 = compound-well median, 100 = enzyme-acceptor control; activation, % at 11.2 µM; 6,700 compounds, 0.3% hits; AID 1508611;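 active = mean percent activation in the counterscreen above 29.09%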;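 also: counterscreen on off-target GPR119 to flag nonselective hits from the GPR151 activator screen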
Numbers stand for hits; – = inactive; · = no result given; ! = a repeat was not active.

SMILES | FBW7 activator | GPR151 ag | TEAD-YAP block | MITF inh | GPR151 confirm | GPR119 counter
CCOC(=O)c1cnc2c(OC)cccc2c1Nc1cc(OC)ccc1OC | – | – | – | – | · | ·
CCCCNC(=O)NS(=O)(=O)c1ccc(C)cc1 | – | 6.1! | – | – | – | –
COc1cc(-c2c(C#N)c(N)nc3sc(C#N)c(N)c23)cc(OC)c1OC | – | 11.5 | – | – | – | –
CS(=O)(=O)N1CCN(Cc2ccco2)CC1 | – | – | – | – | · | ·
Cc1cc2c(cc1C)C(c1cccc([N+](=O)[O-])c1)CC(=O)N2 (stereo unspecified) | – | – | – | – | · | ·
O=C(CSc1nnc(-c2cccs2)n1-c1ccccc1)NNC(=O)c1cccs1 | – | – | – | – | · | ·
COc1cccc2c1CCN(Cc1ccccc1C)C2=O | – | – | – | – | · | ·
COc1ccc(CCN2C(=O)CCC2CCNCc2cccc(C(F)(F)F)c2)cc1 (stereo unspecified) | – | 12.2 | – | – | – | –
CSc1ccccc1NC(=O)c1cc2nc(-c3ccc(Cl)cc3)cc(C(F)(F)F)n2n1 | – | – | – | – | · | ·
Cc1ccc(C)c(CN2CCc3nnc(CCNC(=O)COc4ccccc4)n3CC2)c1 | – | 8.8 | – | – | – | –
CC(C)Oc1ccc(C(=O)Nc2c3c(nn2-c2ccc([N+](=O)[O-])cc2)CSC3)cc1 | – | – | – | – | · | ·
CC(=O)Nc1ccc(NC(=O)CSc2ncnc3c2cnn3-c2ccc(C)cc2C)cc1 | – | 5.2 | – | – | – | –
CCOC(=O)Cc1csc(NC(=O)c2ccc(OC)cc2)n1 | – | – | – | – | · | ·
CCCOc1ccc(C2C(C(=O)OC3CCCCC3)=C(C)NC3=C2C(=O)CCC3)cc1OC (stereo unspecified) | – | 7.2 | – | – | – | –
CCCCCCNc1nc(NCc2ccco2)nc(OCC)n1 | – | – | – | – | · | ·
CC(C)(C)C(=O)NC(=O)Nc1ncc(S(C)(=O)=O)c(-c2ccc(C(F)(F)F)cc2)n1 | – | 8.0 | – | – | – | –
Cc1ccccc1OCC(=O)N(C(C)C)C(C)C | – | 8.9 | – | – | – | –
O=C(O)COc1ccc(C2C3=C(CCCC3=O)OC3=C2C(=O)CCC3)cc1 | – | 6.2 | – | – | – | –
CC(C)CCN1CCNC(=O)C1CC(=O)NCC1(c2ccccc2)CCOCC1 (stereo unspecified) | – | 6.1 | – | – | – | –
CC1Cc2ccccc2N1C(=O)Nc1ccc(F)cc1 (stereo unspecified) | – | 5.5 | – | – | – | –
N#C/C(=C\Nc1ccccc1F)c1nc(-c2cc3cc([N+](=O)[O-])ccc3oc2=O)cs1 | – | 11 | – | – | – | –
NCc1nc2ccncc2[nH]1 | – | – | – | – | · | ·
COc1ccc(CCNc2ccnc(Nc3ccc(-n4ccnc4)cc3)n2)cc1 | – | 6.5 | 82.5 | – | – | 38.3
COc1ccc(-c2csc(N)n2)c(F)c1 | – | – | – | – | · | ·
CCn1c(SCC(N)=O)nc2ccc(Br)cc2c1=O | – | 5.4 | – | – | – | –
SMILES | FBW7 activator | GPR151 ag | TEAD-YAP block | MITF inh | GPR151 confirm | GPR119 counter
C/C(=N\Nc1cccc([N+](=O)[O-])c1)c1ccc(C)c([N+](=O)[O-])c1 | – | – | – | – | · | ·
O=C(CN1C(=O)C2CCCN2c2ncc(Cl)cc21)N1CCOCC1 (stereo unspecified) | – | – | – | – | · | ·
CC(C)NC(=O)CN1C(=O)COc2ccc(C(C)(C)C)cc21 | – | 5.8 | – | – | – | –
CC(=O)Nc1ccc(Nc2nc(-c3ccc(C(=O)N4CCN(C)CC4)cc3)nc3c2ncn3C2CCCCC2)cc1 | – | – | – | – | · | ·
O=C(Nc1ccc(Br)cc1F)c1cnccn1 | – | – | – | – | · | ·
Cc1ccccc1Nc1sc(C(=O)c2ccc([N+](=O)[O-])cc2)c(N)c1C(=O)NCc1ccc(Cl)cc1 | – | 6.4 | – | – | – | –
COc1ccc(-c2[nH]c(-c3ccc4c(c3)OCO4)nc2-c2ccccc2)cc1 | – | – | – | – | · | ·
Cc1ccc(/C=C/C(=O)Nc2ccc(I)cc2)cc1 | – | – | – | – | · | ·
Cc1cc(NC(=O)Cc2ccc(F)cc2)ccc1N1CCCC1=O | – | 5.0 | – | – | – | –
CC1(C)Cc2c(cnn2-c2ccc(Cl)cc2)-c2nc3ccccc3nc21 | – | – | – | – | · | ·
CCOC(=O)N1CCC(Nc2nncc(-c3ccc(OC)cc3)n2)CC1 | – | 10 | – | – | – | –
COc1ccc(CCNC(=O)CN2CCC(c3nnc(C(C)C)o3)CC2)cc1OC | – | – | – | – | · | ·
Cc1cccc(-c2nc(CS(=O)CC(=O)N3CCCC3)c(C)o2)c1 (stereo unspecified) | – | 8.2 | – | – | – | –
O=C(CCC1CCCN(Cc2ccc(OCCO)cc2)C1)NCc1ccc(F)c(F)c1 (stereo unspecified) | – | – | – | – | · | ·
COc1ccc(C2C(C(=O)OC(C)C)=C(C)NC3=C2C(=O)CC(C)(C)C3)c(OC)c1OC (stereo unspecified) | – | – | – | – | · | ·
COC(=O)c1ccc(N2N=C(C)/C(=C/c3ccc(C)s3)C2=O)cc1 | – | – | – | – | · | ·
Cc1cc(NC(=O)CSc2nc3ccsc3c(=O)n2CCCC(=O)NCCc2ccccc2)n[nH]1 | – | – | – | – | · | ·
CC1(C)CC(=O)C=C(C(=O)N2CCC3(CC2)CC3C(=O)NCc2ccccc2)O1 (stereo unspecified) | – | – | – | – | · | ·
CC(=O)c1c(C)[nH]c(C(=O)Nc2nc3c(C)cc(C)cc3s2)c1C | – | 5.9 | – | – | – | –
O=C1CCC(CCC(=O)N2CCCCC2c2nccs2)(Cc2ccc3ccccc3c2)N1 (stereo unspecified) | – | – | – | – | · | ·
O=c1c2ccccc2nc(SCc2ccncc2)n1CC1CCCO1 (stereo unspecified) | – | 6.2 | – | – | – | –
Cc1cnc(NCCCN2CCCC2=O)nc1NC1CC1 | – | – | – | – | · | ·
CN(C)C1NC(=O)c2cc(-c3ccccc3)sc2N1 (stereo unspecified) | – | 7.0 | – | – | – | –
Cc1cccc(N2CCN(C(=O)CCN3C(=O)c4ccccc4C3=O)CC2)c1C | – | – | – | – | · | ·
CCc1ccccc1NS(=O)(=O)c1ccc2c(c1)OCCN2C | – | – | – | – | · | ·
SMILES | FBW7 activator | GPR151 ag | TEAD-YAP block | MITF inh | GPR151 confirm | GPR119 counter
c1ccc(CNc2cc(Nc3ccncc3)ncn2)cc1 | – | 5.4 | – | – | – | –
Cc1ccc(Nc2c(N)c(=O)oc3ccccc23)cc1 | – | 17.4 | – | – | – | –
O=C(CCCn1c(=S)[nH]c2cc3c(cc2c1=O)OCO3)NCc1cccc(Cl)c1 | – | 5.3 | – | – | – | –
Cn1c(-c2ccccc2)c(C(C[N+](=O)[O-])c2ccc(C(F)(F)F)cc2)c2ccccc21 (stereo unspecified) | – | – | – | – | · | ·
COc1ccc(CCNc2ccnc(Nc3ccc4ncccc4c3)n2)cc1 | – | 5.9 | 51.5 | 63.0 | – | –
CCOc1ccccc1-c1nnc(SCC(=O)NCc2ccccc2)o1 | – | 6.9 | – | – | – | –
COc1cc(C=C2C(=O)NC(=O)NC2=O)ccc1OC(C)c1ccccc1 (stereo unspecified) | – | – | – | – | · | ·
Cn1c(SCc2ccccn2)nnc1-c1ccccc1O | – | – | – | – | · | ·
CCc1ccc(Oc2nc3ccccn3c(=O)c2/C=C(\C#N)C(=O)NC)cc1 | – | – | – | – | · | ·
